# “And” between values parts separate entries of the source, which are not always exact repeats. Equal values may be shown once. Records with an inconclusive call do not appear. The source holds several records for some structures; these can differ, active in one and inactive in another. The source made the active and inactive calls. The calls were made as follows, unless noted: active = hit-call score of the fitted dose curve at least 0.9, where 1 is the maximum; inconclusive = response in the unintended direction; inactive = score below 0.9.
# How the values were obtained:
# [1] = molecular target: Androgen receptor (Homo sapiens) (UniProt P10275); experiment: ATG_AR_TRANS: Attagene TRANS-FACTORIAL HepG2 Assay for human Androgen Receptor (AR) (AID 2282973); details: HepG2 Attagene TRANS-FACTORIAL AR reporter transcription
# Androgen receptor (Homo sapiens), sequence (P10275 whole entry, looked up, the tested form may be a part): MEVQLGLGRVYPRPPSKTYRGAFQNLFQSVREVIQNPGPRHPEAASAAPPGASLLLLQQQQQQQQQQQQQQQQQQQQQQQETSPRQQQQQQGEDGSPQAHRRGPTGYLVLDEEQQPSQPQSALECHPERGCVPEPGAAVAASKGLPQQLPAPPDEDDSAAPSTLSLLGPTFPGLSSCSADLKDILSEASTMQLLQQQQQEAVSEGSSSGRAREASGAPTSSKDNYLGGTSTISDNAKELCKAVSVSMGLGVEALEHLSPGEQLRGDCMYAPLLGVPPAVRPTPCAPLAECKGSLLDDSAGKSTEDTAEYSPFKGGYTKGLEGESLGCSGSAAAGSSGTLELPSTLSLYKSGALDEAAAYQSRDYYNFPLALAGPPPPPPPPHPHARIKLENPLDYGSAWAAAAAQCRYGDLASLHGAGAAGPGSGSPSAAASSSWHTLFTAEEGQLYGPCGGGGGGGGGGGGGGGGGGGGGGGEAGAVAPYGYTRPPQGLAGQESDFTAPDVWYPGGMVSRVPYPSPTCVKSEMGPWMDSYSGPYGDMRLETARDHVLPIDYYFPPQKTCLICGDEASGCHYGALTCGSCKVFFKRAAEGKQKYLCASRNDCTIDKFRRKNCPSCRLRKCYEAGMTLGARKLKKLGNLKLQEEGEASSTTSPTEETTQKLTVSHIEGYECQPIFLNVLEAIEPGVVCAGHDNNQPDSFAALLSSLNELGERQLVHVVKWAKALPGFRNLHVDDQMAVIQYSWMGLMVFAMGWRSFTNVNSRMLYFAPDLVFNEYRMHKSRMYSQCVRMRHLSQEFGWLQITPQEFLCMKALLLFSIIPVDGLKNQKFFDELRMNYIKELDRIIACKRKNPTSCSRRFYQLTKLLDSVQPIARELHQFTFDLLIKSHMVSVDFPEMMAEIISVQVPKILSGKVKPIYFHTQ
# Outline: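 HepG2 cells transiently transfected with multiplexed GAL4-UAS reporter units and chimeric NR-Gal4 fusion; 24 h compound exposure. Reporter mRNA measured by RT-PCR, 6-FAM labelling, HpaI digestion and capillary electrophoresis; gain-of-signal fitted relative to DMSO baseline.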
# [2] = Tanguay_ZF_120hpf_MUSC: Oregon State University Tanguay Lab 120 Hour Post-fertilization zebrafish Assay for Muscle Malformation (AID 2284401; active = hit-call score of the fitted dose curve at least 0.9, where 1 is the maximum; inactive = score below 0.9)
# Outline: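 Scored as a binary brightfield endpoint at 120 hpf, fitted versus DMSO. Single dechorionated wild-type (Tropical 5D) zebrafish embryos per well, statically exposed at 28C from 6 hpf onward with final DMSO 0.64%.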
# [3] = tested on: rat CYP2B1, gene 24300; experiment: NVS_ADME_rCYP2B1: NovaScreen (NVS) CYP450-related Enzyme Activity (ADME) Assay for rat CYP2B1 (AID 2283117)
# Outline: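 Cell-free fluorescence enzyme assay, recombinant rat CYP2B1, 0.75 h after dosing. Single-concentration duplicates at 10 uM preceded concentration series (max 20 uM) for actives; acetonitrile as negative-control baseline.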
# [4] = molecular target: human Fibroblast Growth Factor Receptor 1 (FGFR1), FGFR1 (gene 2260) (UniProt P11362); experiment: NVS_ENZ_hFGFR1: NovaScreen (NVS) Enzymatic Assay for human Fibroblast Growth Factor Receptor 1 (FGFR1) (AID 2283159);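 also: hits lower the signal so potencies describe inhibitors of the kinase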
# human Fibroblast Growth Factor Receptor 1 (FGFR1), FGFR1 (gene 2260), sequence (P11362 whole entry, looked up): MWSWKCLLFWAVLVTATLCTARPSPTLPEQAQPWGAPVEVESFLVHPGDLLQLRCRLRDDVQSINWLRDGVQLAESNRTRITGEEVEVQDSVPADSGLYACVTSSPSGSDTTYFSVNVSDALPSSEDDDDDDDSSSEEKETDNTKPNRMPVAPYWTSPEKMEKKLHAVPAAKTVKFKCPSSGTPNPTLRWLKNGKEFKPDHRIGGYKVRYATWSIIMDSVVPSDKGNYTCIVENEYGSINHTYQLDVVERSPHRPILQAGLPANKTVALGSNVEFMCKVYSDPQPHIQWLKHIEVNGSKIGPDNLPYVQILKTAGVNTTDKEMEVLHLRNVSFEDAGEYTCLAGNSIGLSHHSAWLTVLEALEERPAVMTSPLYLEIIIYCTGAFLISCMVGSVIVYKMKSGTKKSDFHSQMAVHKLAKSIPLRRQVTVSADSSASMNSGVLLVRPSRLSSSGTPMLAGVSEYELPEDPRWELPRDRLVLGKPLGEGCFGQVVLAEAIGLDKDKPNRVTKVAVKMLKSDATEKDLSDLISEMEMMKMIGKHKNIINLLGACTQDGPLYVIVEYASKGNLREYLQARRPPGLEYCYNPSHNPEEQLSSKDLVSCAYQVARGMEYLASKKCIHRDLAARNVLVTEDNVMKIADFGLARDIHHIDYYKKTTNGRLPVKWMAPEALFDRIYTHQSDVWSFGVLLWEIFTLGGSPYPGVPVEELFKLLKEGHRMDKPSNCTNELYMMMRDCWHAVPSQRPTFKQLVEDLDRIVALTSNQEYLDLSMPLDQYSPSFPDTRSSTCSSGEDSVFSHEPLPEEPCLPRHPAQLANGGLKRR
# Outline: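 Cell-free recombinant kinase with fluorescent substrate, product separated by electrophoretic mobility shift; read 1 hour after dosing, loss of signal relative to DMSO. Initial screen in duplicate at 25 uM, actives followed in concentration series.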
# [5] = molecular target: rat Monoamine Oxidase, MAO-B, Central (MAOBC), Maob (gene 25750) (UniProt P19643); experiment: NVS_ENZ_rMAOBC: NovaScreen (NVS) Enzymatic Assay for rat Monoamine Oxidase, MAO-B, Central (MAOBC) (AID 2283238)
# rat Monoamine Oxidase, MAO-B, Central (MAOBC), Maob (gene 25750), sequence (P19643 whole entry, looked up): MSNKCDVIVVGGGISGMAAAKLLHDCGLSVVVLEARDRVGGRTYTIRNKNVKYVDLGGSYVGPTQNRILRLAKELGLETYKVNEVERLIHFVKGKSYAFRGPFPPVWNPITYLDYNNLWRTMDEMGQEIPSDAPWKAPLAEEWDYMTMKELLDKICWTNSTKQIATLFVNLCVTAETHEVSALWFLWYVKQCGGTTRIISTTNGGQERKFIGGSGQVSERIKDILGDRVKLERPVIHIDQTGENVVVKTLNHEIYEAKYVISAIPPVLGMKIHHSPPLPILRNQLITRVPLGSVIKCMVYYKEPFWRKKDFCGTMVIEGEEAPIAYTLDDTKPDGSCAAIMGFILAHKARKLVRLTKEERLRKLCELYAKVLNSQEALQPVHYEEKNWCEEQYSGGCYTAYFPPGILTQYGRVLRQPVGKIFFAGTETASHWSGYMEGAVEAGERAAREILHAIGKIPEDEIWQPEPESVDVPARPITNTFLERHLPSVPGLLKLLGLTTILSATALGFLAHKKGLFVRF
# Outline: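 Actives from a duplicate 25 uM screen went on to singleton concentration-response with a 50 uM maximum. Enzyme source was rat brain tissue MAO-B, assayed cell-free. Radiolabelled product was counted by scintillation 1.17 h post-dose, with signal loss relative to DMSO.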
# [6] = molecular target: rat Monoamine Oxidase, MAO-B, Peripheral (MAOBP), Maob (gene 25750) (UniProt P19643); experiment: NVS_ENZ_rMAOBP: NovaScreen (NVS) Enzymatic Assay for rat Monoamine Oxidase, MAO-B, Peripheral (MAOBP) (AID 2283242)
# rat Monoamine Oxidase, MAO-B, Peripheral (MAOBP), Maob (gene 25750), sequence (P19643 whole entry, looked up): as above
# [7] = molecular target: Norway rat Vesicular Monoamine Transporter (VMAT2), neurotransmitter transporter, Slc18a2 (gene 25549) (UniProt Q01827); experiment: NVS_TR_rVMAT2: NovaScreen (NVS) Transporter Assay for Norway rat Vesicular Monoamine Transporter (VMAT2), neurotransmitter transporter (AID 2283376);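 also: actives lower the bound radioligand signal below the DMSO level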
# Norway rat Vesicular Monoamine Transporter (VMAT2), neurotransmitter transporter, Slc18a2 (gene 25549), sequence (Q01827 whole entry, looked up): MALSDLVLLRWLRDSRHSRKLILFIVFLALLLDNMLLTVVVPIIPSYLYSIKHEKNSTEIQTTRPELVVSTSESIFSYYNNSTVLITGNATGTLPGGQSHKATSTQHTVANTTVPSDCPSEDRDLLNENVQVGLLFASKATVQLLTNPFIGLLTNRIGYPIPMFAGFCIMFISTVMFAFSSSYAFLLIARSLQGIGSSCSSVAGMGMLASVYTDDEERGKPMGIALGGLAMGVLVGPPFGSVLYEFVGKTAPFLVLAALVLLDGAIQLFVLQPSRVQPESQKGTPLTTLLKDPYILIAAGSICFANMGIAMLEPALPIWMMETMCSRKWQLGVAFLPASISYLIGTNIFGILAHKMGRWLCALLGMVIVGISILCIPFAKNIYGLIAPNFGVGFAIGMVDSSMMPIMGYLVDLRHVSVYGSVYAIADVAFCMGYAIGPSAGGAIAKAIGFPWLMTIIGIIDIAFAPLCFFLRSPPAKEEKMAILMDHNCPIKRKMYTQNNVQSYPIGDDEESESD
# Outline: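 Using rat forebrain membranes, specific radioligand binding to VMAT2 was measured by filtration and scintillation counting after 1 hour. Chemicals screened at 25 uM in duplicate, actives retested in concentration series, DMSO baseline.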
# [8] = CCTE_Harrill_HTTr_Apoptosis_PRF_DMEM_12hr: (Pilot) CCTE's 12-hour Apoptosis Assessment for the High-Throughput Transcriptomics (HTTr) Platform, in MCF-7 cells cultured in phenol red-free DMEM + 10% charcoal-stripped fetal bovine serum, Harrill Lab (AID 2283985; active = hit-call score of the fitted dose curve at least 0.9, where 1 is the maximum; inactive = score below 0.9)
# Outline: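 Caspase-3/7 activity by CellEvent Green high content imaging after 12 h compound exposure (eight concentrations) in MCF-7 grown in phenol red-free DMEM plus 10% charcoal-stripped serum; DMSO as baseline.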
smiles,measurement,setting,value
O=C(O)C(F)(F)C(F)(F)C(F)(F)F,outcome,[1],inactive
same,outcome,[2],inactive
OCCCCC(F)(F)C(F)(F)C(F)(F)C(F)(F)F,outcome,[1],inactive
same,outcome,[2],inactive
O=C(O)C(F)(F)C(F)(F)C(F)(F)C(F)(F)F,outcome,[1],inactive
same,outcome,[2],inactive
FC(F)(F)C(F)(F)C(F)(F)CI,outcome,[1],inactive
same,outcome,[2],inactive
FC(F)(F)C(F)(F)C(F)(F)C(F)(F)C(F)(F)C(F)(F)C(F)(F)Br,outcome,[1],inactive
same,outcome,[2],inactive
C=CC(=O)OCC(F)(F)C(F)(F)C(F)(F)C(F)(F)C(F)(F)C(F)(F)C(F)(F)C(F)F,outcome,[1],inactive
same,outcome,[2],inactive
C=C(C)C(=O)OCC(F)(F)C(F)(F)C(F)(F)F,outcome,[1],inactive
same,outcome,[2],inactive
O=S(=O)(OCC(F)(F)F)C(F)(F)C(F)(F)C(F)(F)C(F)(F)F,outcome,[1],inactive
same,outcome,[2],inactive
O=C(O)C(F)(F)C(F)(F)OC(F)(F)F,outcome,[1],inactive
same,outcome,[2],inactive
O=C(Cl)C(F)(F)C(F)(F)C(F)(F)C(=O)Cl,outcome,[1],inactive
same,outcome,[2],inactive
O=S(=O)(O)CCC(F)(F)C(F)(F)C(F)(F)C(F)(F)C(F)(F)C(F)(F)F,outcome,[1],inactive
same,outcome,[2],inactive
CCCCCCCCC(F)(F)C(F)(F)C(F)(F)C(F)(F)C(F)(F)C(F)(F)F,outcome,[1],inactive
same,outcome,[2],inactive
O=C(O)C(F)(OC(F)(F)C(F)(OC(F)(F)C(F)(F)C(F)(F)F)C(F)(F)F)C(F)(F)F (configuration not stated),outcome,[1],inactive
same,outcome,[2],inactive
CCN(CCO)S(=O)(=O)C(F)(F)C(F)(F)C(F)(F)C(F)(F)C(F)(F)C(F)(F)C(F)(F)C(F)(F)F,outcome,[1],inactive
same,outcome,[2],inactive
NCC(F)(F)C(F)(F)C(F)(F)C(F)(F)F,outcome,[1],inactive
same,outcome,[2],inactive
C=CC(F)(F)C(F)(F)C(F)(F)C(F)(F)C(F)(F)C(F)(F)C(F)(F)C(F)(F)F,outcome,[1],inactive
same,outcome,[2],inactive
C=CC(F)(F)C(F)(F)C(F)(F)C(F)(F)C(F)(F)C(F)(F)C(F)(F)C(F)(F)C=C,outcome,[1],inactive
same,outcome,[2],inactive
O=C(O)C(F)(F)OC(F)(F)C(F)(F)OC(F)(F)C(F)(F)OC(F)(F)C(F)(F)C(F)(F)C(F)(F)F,outcome,[1],inactive
same,outcome,[2],inactive
OCC(F)(F)C(F)(F)C(F)(F)CO,outcome,[1],inactive
same,outcome,[2],inactive
OCC(F)(F)C(F)(F)C(F)(F)F,outcome,[1],inactive
same,outcome,[2],inactive
O=C(O)C(F)(OC(F)(F)C(F)(OC(F)(F)C(F)(OC(F)(F)C(F)(F)C(F)(F)F)C(F)(F)F)C(F)(F)F)C(F)(F)F (configuration not stated),outcome,[1],inactive
same,outcome,[2],inactive
FC(F)(F)COC(OCC(F)(F)F)OCC(F)(F)F,outcome,[1],inactive
same,outcome,[2],inactive
OC(O)C(F)(F)C(F)(F)F,outcome,[1],inactive
same,outcome,[2],inactive
C=CC(=O)OCC(F)(F)C(F)(F)C(F)(F)C(F)(F)COC(=O)C=C,outcome,[1],inactive
same,outcome,[2],inactive
FC(F)(F)C(F)(F)C(F)(F)C(F)(F)C(F)(F)CCI,outcome,[1],inactive
same,outcome,[2],inactive
NC(O)(C(F)(F)F)C(F)(F)F,outcome,[1],inactive
same,outcome,[2],inactive
Cc1ccc(S(=O)(=O)OCC(F)(F)C(F)(F)C(F)(F)C(F)(F)C(F)(F)C(F)F)cc1,outcome,[1],inactive
same,outcome,[2],inactive
FC(F)=C(F)C(F)(F)C(F)(F)C(F)(F)C(F)(F)C(F)(F)C(F)(F)F,outcome,[1],inactive
same,outcome,[2],inactive
OCC(F)(F)C(F)(F)C(F)(F)C(F)(F)C(F)(F)C(F)F,outcome,[1],inactive
same,outcome,[2],inactive
FC1CC(F)(F)C(F)(F)C1(F)F (configuration not stated),outcome,[1],inactive
same,outcome,[2],inactive
CCN(CC)CCOc1ccc(C(=C(Cl)c2ccccc2)c2ccccc2)cc1,AC50,[3],7.35 µM (active) and 7.71 µM (active)
same,outcome,[3],inactive
same,AC50,[4],27.1 µM (active)
same,AC50,[5],12.4 µM (active) [middle of 4 runs]
same,AC50,[6],3.9 µM (active)
same,AC50,[7],5.01 µM (active)
same,AC50,[8],81.6 µM (active)
